From PubChem BioAssay AID1159580 (chemical genetic matrix, 2015)
Where “and” joins values, the source holds several entries; their conditions need not be identical. Equal values may be shown once. About 2,000 (36%) of roughly 5,500 compounds were called active. Not shown: some 18% with an inconclusive outcome. Cut-off read from the data, not from the text of the source: active = normalized growth mostly below about 0.91 (no sharp cut-off); inconclusive = no clear call, values can overlap the other calls; inactive = mostly above about 0.92. The list shows a part of the results.

Assay: chemical genetic growth profiling, strain panel (AID 1159580);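 note: tested at 20 µM; growth read once vehicle control cultures reached saturation at 30 °C; 1 = growth at the plate median or of vehicle wells; lower values mean less growth of the strain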
Conditions: S. cerevisiae deletion strains, growth OD

Measured: normalized growth

CCOC(=O)[C@H](CCc1ccccc1)N[C@@H](C)C(=O)N1[C@H](C(=O)O)C[C@@H]2CCC[C@@H]21
inactive: locus YAL013W, strain DEP1, stronger effect = lower value 1.01 | locus YAL021C, strain ccr4, stronger effect = lower value 1.01 | locus YAL026C, strain drs2, stronger effect = lower value 0.985 | locus YAL030W, strain snc1, stronger effect = lower value 0.995 | locus YBL061C, strain skt5, stronger effect = lower value 0.984 | locus YBR009C, strain hhf1, stronger effect = lower value 0.995 | locus YBR021W, strain FUR4, stronger effect = lower value 1 | locus YBR023C, strain chs3, stronger effect = lower value 0.983 | locus YBR171W, strain sec66, stronger effect = lower value 0.971 | locus YBR229C, strain ROT2, stronger effect = lower value 1.01 | locus YBR231C, strain swc5, stronger effect = lower value 0.982 | locus YBR279W, strain paf1, stronger effect = lower value 0.979 | locus YCL011C, strain gbp2, stronger effect = lower value 0.981 | locus YCL016C, strain dcc1, stronger effect = lower value 0.985 | locus YCL029C, strain bik1, stronger effect = lower value 1.01 | locus YCL061C, strain MRC1, stronger effect = lower value 0.982 | locus YCL069W, strain vba3, stronger effect = lower value 0.977 | locus YCR088W, strain abp1, stronger effect = lower value 0.978 | locus YDL005C, strain med2, stronger effect = lower value 0.981 | locus YDL035C, strain GPR1, stronger effect = lower value 1.01 | locus YDL040C, strain nat1, stronger effect = lower value 0.981 | locus YDL074C, strain BRE1, stronger effect = lower value 1.02 | locus YDL101C, strain DUN1, stronger effect = lower value 1.01 | locus YDL134C, strain PPH21, stronger effect = lower value 1.01 | locus YDL185W, strain tfp1, stronger effect = lower value 0.998 | locus YDL192W, strain arf1, stronger effect = lower value 1.02 | locus YDR001C, strain nth1, stronger effect = lower value 0.978 | locus YDR069C, strain doa4, stronger effect = lower value 1.01 | locus YDR101C, strain arx1, stronger effect = lower value 1.01 | locus YDR137W, strain rgp1, stronger effect = lower value 0.946 | locus YDR150W, strain NUM1, stronger effect = lower value 1.01 | locus YDR159W, strain sac3, stronger effect = lower value 0.987 | locus YDR162C, strain NBP2, stronger effect = lower value 1.03 | locus YDR195W, strain ref2 0.97 | locus YDR297W, strain sur2, stronger effect = lower value 0.981 | locus YDR318W, strain mcm21, stronger effect = lower value 1.02 | locus YDR334W, strain swr1, stronger effect = lower value 0.978 | locus YDR335W, strain msn5, stronger effect = lower value 0.985 | locus YDR388W, stronger effect = lower value 1.01 | locus YDR392W, strain spt3, stronger effect = lower value 0.974 | locus YDR502C, strain sam2, stronger effect = lower value 1.01 | locus YEL003W, strain gim4, stronger effect = lower value 0.981 | locus YEL037C, strain rad23, stronger effect = lower value 0.982 | locus YEL061C, strain CIN8 (second series), stronger effect = lower value 0.98 | locus YEL061C, strain CIN8, stronger effect = lower value 1.01 | locus YER015W, strain faa2, stronger effect = lower value 0.989 | locus YER016W, strain bim1, stronger effect = lower value 0.993 | locus YER110C, stronger effect = lower value 1.01 | locus YER111C, strain swi4, stronger effect = lower value 0.976 | locus YER155C, strain BEM2 (second series), stronger effect = lower value 0.972 | locus YER155C, strain BEM2, stronger effect = lower value 1 | locus YER167W, strain BCK2, stronger effect = lower value 1.01 | locus YFR010W, strain ubp6, stronger effect = lower value 0.989 | locus YGL078C, strain dbp3, stronger effect = lower value 1.01 | locus YGL086W, strain mad1, stronger effect = lower value 1.02 | locus YGL167C, strain pmr1, stronger effect = lower value 0.979 | locus YGL173C, strain kem1, stronger effect = lower value 0.969 | locus YGL227W, strain vid30, stronger effect = lower value 0.979 | locus YGL240W, strain doc1, stronger effect = lower value 1 | locus YGL248W, strain PDE1, stronger effect = lower value 1.01 | locus YGL253W, strain hxk2, stronger effect = lower value 0.996 | locus YGR078C, strain PAC10, stronger effect = lower value 1.01 | locus YGR135W, strain pre9, stronger effect = lower value 1.02 | locus YGR229C, strain SMI1, stronger effect = lower value 1.01 | locus YGR252W, strain gcn5, stronger effect = lower value 1.03 | locus YHR013C, strain ard1, stronger effect = lower value 0.956 | locus YHR027C, strain rpn1, stronger effect = lower value 0.979 | locus YHR030C, strain SLT2, stronger effect = lower value 1 and 1.01 | locus YHR079C, strain IRE1 (second series), stronger effect = lower value 1.01 | locus YHR079C, strain IRE1, stronger effect = lower value 1 | locus YHR094C, strain hxt1, stronger effect = lower value 1.02 | locus YHR129C, strain ARP1, stronger effect = lower value 1.01 | locus YHR142W, strain chs7, stronger effect = lower value 0.971 | locus YHR200W, strain rpn10, stronger effect = lower value 1.02 | locus YIL066C, strain RNR3, stronger effect = lower value 1.01 | locus YIL073C, strain SPO22, stronger effect = lower value 1.07 | locus YIL125W, strain kgd1, stronger effect = lower value 1.03 | locus YIR030C, strain dcg1, stronger effect = lower value 1.02 | locus YJL092W, strain hpr5, stronger effect = lower value 0.981 | locus YJL095W, strain BCK1 (second series), stronger effect = lower value 0.985 | locus YJL095W, strain BCK1, stronger effect = lower value 1 and 0.991 | locus YJL115W, strain asf1, stronger effect = lower value 0.986 | locus YJL129C, strain trk1, stronger effect = lower value 0.987 | locus YJL134W, strain LCB3, stronger effect = lower value 1.01 | locus YJL154C, strain vps35, stronger effect = lower value 0.978 | locus YJL164C, strain tpk1, stronger effect = lower value 0.995 | locus YJL166W, strain qcr8, stronger effect = lower value 0.99 | locus YJL168C, strain set2, stronger effect = lower value 1.02 | locus YJL187C, strain SWE1 (second series), stronger effect = lower value 1.01 | locus YJL187C, strain SWE1, stronger effect = lower value 0.985 | locus YJR043C, strain POL32, stronger effect = lower value 1.01 | locus YJR066W, strain TOR1, stronger effect = lower value 0.955
